{
  "source": "PubChem BioAssay (Tox21)",
  "note": "Inconclusive results are not listed. Unmarked numbers belong to inactive results. Active and inactive are the calls of the source. The call rests on the fitted dose curve; in most records, active means well fitted cell-killing curve with a large enough effect in the repeat runs; inconclusive means weak or mixed curves, or effect the other way; inactive means flat fitted curve, though single readings scatter. On the % scale 0 is the no-effect control and ±100 the full control effect.",
  "data": [
    {"assay": "qHTS assay to identify small molecule antagonists of the retinoid acid receptor (RAR) signaling pathway - cell viability counter screen (AID 1159551); further: nearly all actives have a fitted effect of over 35% in size", "conditions": "C3RL4 cells viability, ATP luminescence (CellTiter-Glo), 6 h; series mostly up to 92.4 µM", "from_the_text": "U.S. Tox21 Program National Center for Advancing Translational Sciences [NCATS] NIH Chemical Genomics Center [NCGC] U.S. Environmental Protection Agency [EPA] National Institutes of Environmental Health Sciences [NIEHS] National Toxicology Program [NTP] U.S. Food and Drug Administration [FDA] Tox21 Assay Overview: All-trans Retinoic acid (atRA) is the potent natural metabolite of retinol and plays an important role in normal embryonic development and maintenance of cellular phenotype in adult animals. atRA is the activating ligand for the retinoic acid receptors (RARs) which form heterodimers with retinoid X receptors (RXRs) on the retinoic acid response element (RARE). Through activation of the RAR/RXRs nuclear receptors, atRA regulates the transcription of a large number of protein-coding genes and regulatory RNAs. Intracellular levels of atRA are controlled by the retinol signaling pathway (RSP) that regulates the biosynthesis and catabolism of atRA to maintain physiological levels. Chemicals that interfere with the RSP can cause abnormal intracellular levels of atRA and therefore are potential developmental toxicants. To assess compounds for the potential adverse effect on embryonic development through interfering with retinol signaling, a cell-based RARE luciferase reporter gene assay was used. C3RL4 cell line (OARSA/CFSAN/FDA, Laurel, MD) was used to screen Tox21 10K compound library for identifying inhibitors of the RSP. Also cytotoxicity was assessed by determining the viability of cells based on the quantitation of ATP.\nTox21 Assay Protocol Summary: C3RL4 cells were seeded at 1,000/well in 4 uL of assay medium into white solid 1,536-well tissue culture plates (Greiner Bio-One North America Inc. Monroe, NC) using a Multidrop Combi (Thermo Scientific, Waltham, MA) dispenser. After incubation at 37 C and 5% CO2 for an overnight, 23 nL of compounds dissolved in DMSO, positive control or DMSO only were transferred by a Pintool station (Kalypsys, San Diego, CA). One ul of 1 uM (final concentration) of Retinol was added right after the compound addition by using a Flying Reagent Dispenser (FRD) (Aurora Discovery, San Diego, CA). After 6 hr incubation at 37 C and 5% CO2, 5 uL of CellTiter-Glo reagent (Promega Corporation, Madison, WI) was added to each assay plate using an FRD. Luminescence was quantified on a ViewLux plate reader (PerkinElmer, Waltham, MA) after 30 min incubation at room temperature.", "values": [
      {"smiles": "OCC(O)CN1CCN(c2ccccc2)CC1", "note": "(stereo not given)", "outcome": "inactive"},
      {"smiles": "CC(N)CCCC(C)(C)O", "note": "(stereo not given)", "outcome": "inactive"},
      {"smiles": "Cn1nnc2c(C(N)=O)ncn2c1=O", "outcome": "inactive"},
      {"smiles": "CC(CO)(CO)CO", "outcome": "inactive"},
      {"smiles": "COS(=O)(=O)O", "outcome": "inactive"},
      {"smiles": "CC(O)COC(C)(C)C", "note": "(stereo not given)", "outcome": "inactive"},
      {"smiles": "CN(C)CCOC(=O)C(c1ccccc1)C1(O)CCCC1", "note": "(stereo not given)", "outcome": "inactive"},
      {"smiles": "C[Si]1(C)O[Si](C)(C)O[Si](C)(C)O[Si](C)(C)O[Si](C)(C)O1", "outcome": "inactive"},
      {"smiles": "CC(=O)OC(C)=O", "outcome": "inactive"},
      {"smiles": "CCN(CC)CCN", "outcome": "inactive"},
      {"smiles": "Cc1c(Cl)cccc1Cl", "outcome": "inactive"},
      {"smiles": "[O]=[Mo](=[O])=[O]", "activity change, negative = cytotoxicity": "3.04% [at 19 µM]"},
      {"smiles": "O=S(=O)(O)c1ccc2c(N=Nc3ccc(S(=O)(=O)O)c4ccccc34)c(O)c(S(=O)(=O)O)cc2c1", "activity change, negative = cytotoxicity": "-2.67% [at 8.39 µM]"},
      {"smiles": "CC1CCc2c(N3CCC(O)CC3)c(F)cc3c(=O)c(C(=O)O)cn1c23", "note": "(stereo not given)", "outcome": "inactive"},
      {"smiles": "Cc1ccc(C(C)NC(=O)[C@@H](NC(=O)OC(C)C)C(C)C)cc1", "note": "(stereo not given in full)", "outcome": "inactive"},
      {"smiles": "CO[C@@]1(NC(=O)Cc2cccs2)C(=O)N2C(C(=O)O)=C(COC(N)=O)CS[C@@H]21", "outcome": "inactive"},
      {"smiles": "OCC1CCC(CO)CC1", "note": "(stereo not given)", "outcome": "inactive"},
      {"smiles": "CC(C)CCOC(=O)c1ccccc1", "outcome": "inactive"},
      {"smiles": "CC(=O)O[C@H]1C[C@@H]2CC[C@@]1(C)C2(C)C", "outcome": "inactive"},
      {"smiles": "CCCCCCCCCCCCCBr", "outcome": "inactive"},
      {"smiles": "CO[Si](CCCn1c(=O)n(CCC[Si](OC)(OC)OC)c(=O)n(CCC[Si](OC)(OC)OC)c1=O)(OC)OC", "outcome": "inactive"},
      {"smiles": "CC(=O)CCc1ccc(OC(C)=O)cc1", "outcome": "inactive"},
      {"smiles": "CN(C)CCCO[C@@H]1[C@H]2OC(C)(C)O[C@H]2O[C@@H]1C(O)CO", "note": "(stereo not given in full)", "outcome": "inactive"},
      {"smiles": "CN1CCOC(c2ccccc2)c2ccccc2C1", "note": "(stereo not given)", "outcome": "inactive"},
      {"smiles": "CCO[Si](CC)(OCC)OCC", "outcome": "inactive"},
      {"smiles": "CC(C)OC(=O)OCOP(=O)(CO[C@H](C)Cn1cnc2c(N)ncnc21)OCOC(=O)OC(C)C", "outcome": "inactive"},
      {"smiles": "CCc1occc(=O)c1O", "outcome": "inactive"},
      {"smiles": "COC(=O)c1cccc(Cl)c1", "outcome": "inactive"},
      {"smiles": "C=CCSSCCC", "outcome": "inactive"},
      {"smiles": "CCO", "outcome": "inactive"},
      {"smiles": "CN(C)CCN(C)CCO", "outcome": "inactive"},
      {"smiles": "CC1c2ccccc2CN1NC(=O)c1ccc(Cl)c(S(N)(=O)=O)c1", "note": "(stereo not given)", "outcome": "inactive"},
      {"smiles": "CCn1cc(C(=O)O)c(=O)c2cnc(N3CCCC3)nc21", "activity change, negative = cytotoxicity": "0.0795% [at 8.39 µM]"},
      {"smiles": "CC(=O)c1cc(C)oc1C", "outcome": "inactive"},
      {"smiles": "CCCCC1CCC(O)CC1", "note": "(stereo not given)", "outcome": "inactive"},
      {"smiles": "COc1nc(N)nc2nc[nH]c12", "outcome": "inactive"},
      {"smiles": "CCC(=O)c1c(O)cc(O)cc1O", "outcome": "inactive"},
      {"smiles": "C=C(C)[C@@H]1CC=C(C)C(=O)C1", "outcome": "inactive"},
      {"smiles": "Cc1ncc([N+](=O)[O-])n1CC(C)O", "note": "(stereo not given)", "outcome": "inactive"},
      {"smiles": "CC(=O)CC(=O)OC(C)(C)C", "outcome": "inactive"}
    ]}
  ]
}
